The results in this text go back to PubChem BioAssay (NCATS).

Records with an inconclusive call do not appear. Unmarked numbers belong to inactive results. Active and inactive are the calls of the source. Calls follow the shape of the dose curve; as a rule, active = well fitted curve in the direction sought with a large enough effect; inconclusive = small, poorly fitted or top-dose-only effect, or another doubt; inactive = no such curve, though single readings can be large; an effect the other way counts as inactive or inconclusive.

For one test, the system named is MCC-13. Nature of the test: qHTS assay to identify novel small-molecules to repurpose for Merkel cell carcinoma treatment (AID 1296009). Also: nearly all actives have a fitted effect of over 60% in size. Also: potency is read from the fitted curve at half-maximal effect. The settings on record: MCC and control cell lines, CellTiter-Glo viability, 72 h; series mostly up to 46 µM. The gist of the method: (§1)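 qHTS format: cells treated with library compounds in DMSO across 8 (NPC) or 11 (MIPE) concentrations. Readout after 72 hr at 37 degree celsius was CellTiter-Glo luminescence.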

The next test concerns MCC-26. The test is described as above. Conditions: MCC and control cell lines, CellTiter-Glo viability, 72 h; series mostly up to 46 µM. In outline:
as §1

Another test relates to MKL-2. The test is described as above. Conditions: MCC and control cell lines, CellTiter-Glo viability, 72 h; series mostly up to 46 µM. In outline: as §1
In a further test the test system is UISO. The description is as above. Conditions: MCC and control cell lines, CellTiter-Glo viability, 72 h; series mostly up to 46 µM. In outline:
as §1

A further test has as its system WaGa. The description is as above. Conditions: MCC and control cell lines, CellTiter-Glo viability, 72 h; series mostly up to 46 µM. In outline: as §1
A further test concerns C33A. Put plainly: Primary qHTS to identify gynecologic anti-cancer compounds using libraries of approved drugs and bioactive compounds (AID 1345084). Also: nearly all actives have a fitted effect of over 55% in size. Conditions: Gynecologic cancer cell panel viability, ATPlite luminescence, 48 h; series mostly up to 57.5 µM. The gist of the method:
(§2)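 Cells, 1,000 per well, plated 16 h, then exposed 48 h at 37 C to compounds. Viability by ATPlite luminescence after 15 min at room temperature.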

A further test deals with CAOV3. Described as above. The settings on record: Gynecologic cancer cell panel viability, ATPlite luminescence, 48 h; series mostly up to 57.5 µM. In outline:
as §2

Another test deals with CASKI. The test is described as above. The settings on record: Gynecologic cancer cell panel viability, ATPlite luminescence, 48 h; series mostly up to 57.5 µM. In outline: as §2
The subject of the next test is Es-2. The test is described as above. The settings on record: Gynecologic cancer cell panel viability, ATPlite luminescence, 48 h; series mostly up to 57.5 µM. The gist of the method: as §2
A further test has as its system Hek293T. The test is described as above. Conditions: Gynecologic cancer cell panel viability, ATPlite luminescence, 48 h, control line for the selectivity index; series mostly up to 57.5 µM. In outline:
as §2

The subject of the next test is JEG-3. The description is as above. Conditions: Gynecologic cancer cell panel viability, ATPlite luminescence, 48 h; series mostly up to 57.5 µM. The gist of the method: as §2
The test system of the next test is OV90. The test is described as above. Conditions: Gynecologic cancer cell panel viability, ATPlite luminescence, 48 h; series mostly up to 57.5 µM. In outline:
as §2

Another test concerns PA-1. The description is as above. Conditions: Gynecologic cancer cell panel viability, ATPlite luminescence, 48 h; series mostly up to 57.5 µM. In outline: as §2
A further test relates to SKOV3. The description is as above. The settings on record: Gynecologic cancer cell panel viability, ATPlite luminescence, 48 h; series mostly up to 57.5 µM. The gist of the method: as §2
For the next test, the system named is Tov-21-G. The test is described as above. The settings on record: Gynecologic cancer cell panel viability, ATPlite luminescence, 48 h; series mostly up to 57.5 µM. The gist of the method:
as §2

The subject of another test is Tov112D. The test is described as above. Conditions: Gynecologic cancer cell panel viability, ATPlite luminescence, 48 h; series mostly up to 57.5 µM. The gist of the method: as §2
Test [1] is described as follows: Drug repurposing screens with cells derived from glioblastoma tumor samples (AID 1345199). Also: nearly all actives have a fitted effect of over 40% in size. Also: potency is read from the fitted curve at half-maximal effect. The settings on record: GBM patient neurospheres viability, ATP luminescence, 48 h. In outline: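 Four patient lines of CD133+ GBM neurospheres were screened at several concentrations; hits were retested in those lines plus three slower-growing GBM lines, using 48-hour treatment and ATP-based viability.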

In another test the test system is HeLa. Nature of the test: Primary qHTS to identify gynecologic anti-cancer compounds using libraries of approved drugs and bioactive compounds (AID 1345084). Also: nearly all actives have a fitted effect of over 55% in size. The settings on record: Gynecologic cancer cell panel viability, ATPlite luminescence, 48 h; series mostly up to 57.5 µM. The gist of the method:
as §2

The next test has as its system MKL-1. Put plainly: qHTS assay to identify novel small-molecules to repurpose for Merkel cell carcinoma treatment (AID 1296009). Also: nearly all actives have a fitted effect of over 60% in size. Also: potency is read from the fitted curve at half-maximal effect. The settings on record: MCC and control cell lines, CellTiter-Glo viability, 72 h; series mostly up to 46 µM. The gist of the method:
as §1

In another test the test system is NIH3T3. Described as above. Conditions: MCC and control cell lines, CellTiter-Glo viability, 72 h; at 44.8 µM (top of the series) unless noted. In outline:
as §1

The mark [2] stands for this setting: at 45.9 µM (top of the series), tumour line B.
Setting [3] is: at 45.9 µM (top of the series), tumour line D.
Where [4] appears, read: at 46.1 µM (top of the series), tumour line C.
% is scaled to controls: 0 for no effect and ±100 for the full control effect.

On to `CN1CCN(CC(=O)N2c3ccccc3C(=O)Nc3cccnc32)CC1`, for which the activity change, negative = cytotoxicity in the test with MCC-13 was 8.41% [at 4.84 µM]; with MCC-26 it was 1.14% [at 4.84 µM]; in the test on MKL-2, 15.9% [at 4.84 µM]; in the test on UISO, 0.833% [at 4.84 µM]; in the test on WaGa, 4.82% [at 4.84 µM]; in the test on C33A, -17.4% [at 6.55 µM]. For the same molecule, the activity change, negative = cytotoxicity with CAOV3 is 6.09% [at 6.55 µM]; with CASKI it was 7.9% [at 6.55 µM]; in the test on Es-2, 2.19% [at 6.55 µM]; in the test with Hek293T it was 3.74% [at 6.55 µM]; with JEG-3 it was -2.67% [at 6.55 µM]; in the test on OV90 it was 8.92% [at 6.55 µM]. The activity change, negative = cytotoxicity was 18.1% [at 6.55 µM] with PA-1, 8.94% [at 6.55 µM] in the test with SKOV3, 7.44% [at 6.55 µM] in the test on Tov-21-G and -0.53% [at 6.55 µM] with Tov112D. Moreover, the results for the activity, negative = cell killing in [1] (setting [2]), in test [1] (setting [3]) and in test [1] (setting [4]) were -1.68%, -4.29% and 9.11%, respectively.

As to `C[C@]12CCC(=O)C=C1CC[C@@H]1[C@@H]2C(=O)C[C@@]2(C)[C@H]1CC[C@]2(O)C(=O)CO`, the Potency entry with MCC-13, with MCC-26, in the test on MKL-2, in the test on UISO, in the test with WaGa and with C33A was “inactive” each time. For the same molecule, the Potency result in the test with CAOV3, with CASKI, in the test with Es-2, with HeLa, in the test with Hek293T and with JEG-3 was “inactive” throughout. Further, the Potency entry with OV90, with SKOV3, with Tov-21-G and in the test with Tov112D was “inactive” each time. The activity, negative = cell killing in [1] (setting [2]) is -3.67%; in test [1] (setting [3]) it was -5.79%; in test [1] (at 46 µM (top of the series), tumour line A) it was -18.4%; in test [1] (setting [4]), 4.73%.

`OC(CCN1CCCCC1)(c1ccccc1)C1CCCCC1` (stereo not given): the Potency entry in the test on MCC-13, with MCC-26, with MKL-2, in the test with UISO, in the test on WaGa and with C33A was “inactive” in each case. Also, the Potency result in the test with CAOV3, in the test on CASKI, in the test with Es-2, in the test with Hek293T, in the test with JEG-3 and in the test on PA-1 was “inactive” in each case. The Potency entry in the test on SKOV3, in the test on Tov-21-G and in the test with Tov112D was “inactive” in each case. For the same molecule, the activity, negative = cell killing in test [1] (setting [2]) was -11.3%; in test [1] (setting [4]), -28%.

With `COc1cc(C(=O)OCCCN2CCCN(CCCOC(=O)c3cc(OC)c(OC)c(OC)c3)CC2)cc(OC)c1OC`, the Potency entry in the test on MCC-13, in the test on MCC-26, in the test with MKL-1, with UISO, in the test with C33A and in the test on HeLa was “inactive” in each case. For the same molecule, the Potency result in the test with Hek293T, in the test with JEG-3, with PA-1, in the test with SKOV3 and with Tov112D was “inactive” each time. The activity, negative = cell killing in test [1] (setting [4]) is -7.95%. Also, the Potency is 3.98 µM (active) in test [1] (tumour line A) and 22.4 µM (active) in test [1] (tumour line D).

Take `Brc1c(NC2=NCCN2)ccc2nccnc12`: the Potency entry in the test on MCC-13, with MCC-26, in the test on MKL-2, with UISO, in the test with WaGa and in the test on C33A was “inactive” in each case. Besides, the Potency entry in the test with CAOV3, in the test on CASKI, in the test with Es-2, in the test on HeLa, in the test on Hek293T and in the test with JEG-3 was “inactive” throughout. Further, the Potency result in the test with OV90, with PA-1, with SKOV3, with Tov-21-G and in the test on Tov112D was “inactive” in each case. The activity, negative = cell killing is -5.79% in test [1] (setting [2]), -4.16% in [1] (setting [3]) and 4.36% in [1] (setting [4]).

On to `CCc1c(C)[nH]c2c1C(=O)C(CN1CCOCC1)CC2` (stereo not given), for which the Potency result in the test with MCC-13, with MCC-26, with UISO, in the test with C33A, in the test with CAOV3 and with CASKI was “inactive” each time. Further, the Potency result with Es-2, in the test on HeLa, in the test with Hek293T, with JEG-3, in the test on OV90 and in the test on PA-1 was “inactive” each time. Further, the Potency entry in the test with SKOV3, in the test with Tov-21-G and with Tov112D was “inactive” each time. The Potency with MKL-2 was 9.44 µM (active). Moreover, the molecule was classed as inactive in the test with NIH3T3. The activity, negative = cell killing was -3.97% in [1] (at 20 µM (top of the series), tumour line C); -15.8% in [1] (at 21.2 µM (top of the series), tumour line B); 1.91% in test [1] (at 21.2 µM (top of the series), tumour line D).
